For some of these results: Entries with a potency or affinity are not part of this list. The source made the active and inactive calls. Unless noted, how the calls were made is not given here.
Columns and labels:
[1] = antimalarial activity against Dd2 strain (AID 2302;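 active means growth inhibition above 50% at the single 2 µM test dose, taken to imply half-maximal potency below 2 µM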;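 further: 0% = DMSO untreated growth and 100% = chloroquine plus artemisinin killed control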); details: P. falciparum Dd2 in RBCs, LDH growth readout, 72 h; at 2 µM; active compounds read high
[2] = HepG2 cytotoxicity, primary screen, cytotoxicity control for P. falciparum antimalarial project, cell-based, ATP luminescence (AID 2303;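 active means inhibition above 50%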;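 further: 0% = DMSO wells and 100% = digitonin-killed cells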); details: HepG2 viability, 24-48 h, at 10 µM, active compounds read high
[3] = biological target: L-lactate dehydrogenase (Plasmodium falciparum (isolate CDC / Honduras)) (UniProt Q27743); test: PfLDH activity inhibition – cell lysate, 3D7 strain, counter-screen for P. falciparum growth inhibition project (AID 2304);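 further: 0% = vehicle and 100% = reference inhibitor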; details: P. falciparum 3D7 crude extract, LDH APAD/NBT absorbance; at 2 µM; active compounds read high
[4] = inhibition of 3D7 malaria parasite growth – strain 3D7 (AID 2306);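 further: 0% = DMSO wells and 100% = chloroquine plus artemisinin control wells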; details: P. falciparum 3D7 erythrocytic growth, LDH absorbance, 72 h; at 2 µM; active compounds read high
[5] = biological target: Calcium-dependent protein kinase 1 (Plasmodium falciparum (isolate 3D7)) (UniProt P62344); test: PfCDPK1 kinase inhibitors, biochemical, TCAMS library (AID 1159585; cut-off not given, nearly all actives have IC50 up to about 0.98 µM;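 further: inhibitors leave more ATP so luminescence rises with inhibition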); details: recombinant PfCDPK1, Kinase-Glo ATP depletion luminescence
[6] = biological target: Plasmodium falciparum protein kinase 6 (PK6, PF3D7_1337100) (UniProt Q8IDW1); test: PfPK6 kinase inhibitors, biochemical, TCAMS library (AID 1159586); details: recombinant PfPK6, Kinase-Glo ATP depletion luminescence
[7] = biological target: Protein kinase 7 (PK7), Plasmodium falciparum 3D7 (PF3D7_0213400) (UniProt Q7YTF7); test: inhibition of Plasmodium PK7 catalytic activity – biochemical, TCAMS antimalarial set, Kinase-Glo luminescence (AID 1159587); details: recombinant PfPK7, Kinase-Glo ATP depletion luminescence
[8] = biological target: Calcium-dependent protein kinase 4 (Plasmodium falciparum (isolate 3D7)) (UniProt Q8IBS5); test: PfCDPK4 kinase inhibitors, biochemical, TCAMS library (AID 1159588; cut-off not given, nearly all actives have IC50 up to about 0.91 µM); details: recombinant PfCDPK4, Kinase-Glo ATP depletion luminescence
Calcium-dependent protein kinase 4 (Plasmodium falciparum (isolate 3D7)), sequence (Q8IBS5 whole entry, looked up): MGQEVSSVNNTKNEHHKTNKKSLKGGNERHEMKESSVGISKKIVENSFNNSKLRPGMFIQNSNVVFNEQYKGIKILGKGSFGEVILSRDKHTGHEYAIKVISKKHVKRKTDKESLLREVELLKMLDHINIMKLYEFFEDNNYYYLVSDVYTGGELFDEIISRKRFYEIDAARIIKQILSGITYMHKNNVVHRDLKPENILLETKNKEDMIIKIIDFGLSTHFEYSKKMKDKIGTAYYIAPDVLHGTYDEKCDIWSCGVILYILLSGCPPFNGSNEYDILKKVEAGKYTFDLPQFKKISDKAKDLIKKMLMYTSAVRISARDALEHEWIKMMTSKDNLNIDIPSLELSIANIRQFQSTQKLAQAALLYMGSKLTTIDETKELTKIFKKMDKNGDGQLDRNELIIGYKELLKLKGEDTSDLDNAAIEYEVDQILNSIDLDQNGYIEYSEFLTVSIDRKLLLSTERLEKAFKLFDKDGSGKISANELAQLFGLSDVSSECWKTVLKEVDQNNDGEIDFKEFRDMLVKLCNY

L-lactate dehydrogenase (Plasmodium falciparum (isolate CDC / Honduras)), sequence (Q27743 whole entry, looked up): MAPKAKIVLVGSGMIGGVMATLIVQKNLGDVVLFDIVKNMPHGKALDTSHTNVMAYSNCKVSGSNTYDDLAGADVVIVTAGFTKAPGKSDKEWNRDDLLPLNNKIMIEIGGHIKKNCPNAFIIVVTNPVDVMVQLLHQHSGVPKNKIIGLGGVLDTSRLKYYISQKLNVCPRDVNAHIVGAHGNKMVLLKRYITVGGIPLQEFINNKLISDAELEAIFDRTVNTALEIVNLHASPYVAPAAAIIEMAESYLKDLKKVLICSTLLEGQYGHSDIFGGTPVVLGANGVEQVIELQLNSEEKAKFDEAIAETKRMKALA
Protein kinase 7 (PK7), Plasmodium falciparum 3D7 (PF3D7_0213400), sequence (Q7YTF7 1-343): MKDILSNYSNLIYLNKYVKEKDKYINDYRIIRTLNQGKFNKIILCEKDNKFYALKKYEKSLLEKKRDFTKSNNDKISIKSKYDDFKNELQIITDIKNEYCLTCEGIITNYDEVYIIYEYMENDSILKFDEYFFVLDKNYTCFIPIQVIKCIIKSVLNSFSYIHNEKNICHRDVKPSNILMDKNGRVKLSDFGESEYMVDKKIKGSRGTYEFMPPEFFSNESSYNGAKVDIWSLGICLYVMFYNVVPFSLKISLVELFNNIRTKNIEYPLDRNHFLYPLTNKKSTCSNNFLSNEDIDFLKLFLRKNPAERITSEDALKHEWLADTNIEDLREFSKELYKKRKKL
Calcium-dependent protein kinase 1 (Plasmodium falciparum (isolate 3D7)), sequence (P62344 whole entry, looked up): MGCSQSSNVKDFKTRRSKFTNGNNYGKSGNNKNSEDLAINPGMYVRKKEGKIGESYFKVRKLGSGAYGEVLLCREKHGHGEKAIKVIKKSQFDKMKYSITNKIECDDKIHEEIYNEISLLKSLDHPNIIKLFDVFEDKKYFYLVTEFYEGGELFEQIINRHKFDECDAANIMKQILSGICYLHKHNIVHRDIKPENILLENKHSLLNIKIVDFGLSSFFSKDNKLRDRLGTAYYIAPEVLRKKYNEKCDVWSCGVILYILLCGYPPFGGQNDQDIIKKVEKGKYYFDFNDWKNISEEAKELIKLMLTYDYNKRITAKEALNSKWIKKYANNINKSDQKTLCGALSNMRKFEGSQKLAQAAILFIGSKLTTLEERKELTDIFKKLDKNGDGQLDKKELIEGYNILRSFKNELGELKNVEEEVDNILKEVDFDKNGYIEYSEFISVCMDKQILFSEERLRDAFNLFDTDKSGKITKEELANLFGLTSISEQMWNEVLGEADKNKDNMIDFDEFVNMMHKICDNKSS
Plasmodium falciparum protein kinase 6 (PK6, PF3D7_1337100), sequence (Q8IDW1 1-305): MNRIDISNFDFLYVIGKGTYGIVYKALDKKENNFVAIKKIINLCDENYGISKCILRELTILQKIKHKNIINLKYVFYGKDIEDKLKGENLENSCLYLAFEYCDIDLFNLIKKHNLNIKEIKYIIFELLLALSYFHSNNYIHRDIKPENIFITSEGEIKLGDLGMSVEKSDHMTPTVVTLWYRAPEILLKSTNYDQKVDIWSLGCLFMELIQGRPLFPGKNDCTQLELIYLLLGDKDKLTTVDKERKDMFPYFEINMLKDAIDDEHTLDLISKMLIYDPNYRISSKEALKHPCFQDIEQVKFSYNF

CCn1c(-c2nonc2N)nc2cnc(Oc3cccc(NC(=O)c4ccc(OCCN(C(C)C)C(C)C)cc4)c3)cc21
inactive: growth inhibition [1] 10% | inhibition [3] -6% | outcome [5] | outcome [6] | outcome [7] | outcome [8]
active: inhibition [2] 63% | growth inhibition [4] 97%

N#Cc1ccc2c(c1)CCN(CCC1CCC(NC(=O)c3cc4ccc(Cl)cc4[nH]3)CC1)C2 (stereo not given)
active: growth inhibition [4] 103%
inactive: growth inhibition [1] -2% | inhibition [2] 5% | inhibition [3] -3% | outcome [5] | outcome [6] | outcome [7] | outcome [8]

COC(=O)c1cccc(NC(=O)NCCNc2ccnc(Nc3ccc(F)cc3)n2)c1
active: growth inhibition [4] 93%
inactive: growth inhibition [1] 5% | inhibition [2] 10% | inhibition [3] -6% | outcome [5] | outcome [6] | outcome [7] | outcome [8]

CC1(C)C=C(c2ccncc2)c2cc(Cl)ccc2O1
active: growth inhibition [4] 97%
inactive: growth inhibition [1] 22% | inhibition [2] -4% | inhibition [3] 1% | outcome [5] | outcome [6] | outcome [7] | outcome [8]

CC(C)Oc1cc2c(cc1NS(=O)(=O)c1ccc(-c3ccc(Cl)cc3)cc1F)CCN(C)CC2
inactive: growth inhibition [1] 2% | inhibition [2] 29% | inhibition [3] -1% | outcome [5] | outcome [6] | outcome [7] | outcome [8]
active: growth inhibition [4] 88%

CC(C)(C)c1ccc(NC(=O)c2ccc(CN3CCCN(Cc4cccc(O)c4)CC3)cc2)cc1
inactive: inhibition [3] 1% | outcome [5] | outcome [6] | outcome [7] | outcome [8]
active: growth inhibition [1] 62% | inhibition [2] 54% | growth inhibition [4] 102%

O[C@H](c1cc(C(F)(F)F)nc2c(C(F)(F)F)cccc12)[C@@H]1CCCCN1
inactive: inhibition [2] 29% | inhibition [3] 7% | outcome [5] | outcome [6] | outcome [7] | outcome [8]
active: growth inhibition [1] 99% | growth inhibition [4] 99%

O=c1cc(NCCCNCc2[nH]c3cc(Cl)cc(Cl)c3c2Cn2cccn2)[nH]c2ccccc12
inactive: growth inhibition [1] 2% | inhibition [2] 5% | inhibition [3] 1% | outcome [5] | outcome [6] | outcome [7] | outcome [8]
active: growth inhibition [4] 86%

COc1cc(OC)c(NC(=O)C2c3ccccc3C(=O)N(C)C2c2cccs2)cc1Cl (stereo not given)
inactive: inhibition [2] 4% | inhibition [3] -5% | outcome [5] | outcome [6] | outcome [7] | outcome [8]
active: growth inhibition [1] 52% | growth inhibition [4] 99%

Cc1ccc(C(=O)Nc2cccc(CN3CCCN(Cc4ccc(O)cc4)CC3)c2)s1
active: growth inhibition [4] 90%
inactive: growth inhibition [1] 23% | inhibition [2] 17% | inhibition [3] -4% | outcome [5] | outcome [6] | outcome [7] | outcome [8]

CCN1CCC(N(CCCCCCc2ccc(C(F)(F)F)cc2)C(=O)Cn2c(CCc3cccc(F)c3F)cc(=O)c3ccccc32)CC1
active: growth inhibition [1] 82% | growth inhibition [4] 88%
inactive: inhibition [2] 32% | inhibition [3] -7% | outcome [5] | outcome [6] | outcome [7] | outcome [8]

COc1ccc(S(=O)(=O)NCCCC2CCN(CCCCCNC(=O)C=Cc3ccc(Cl)c(Cl)c3)CC2)cc1
active: growth inhibition [4] 85%
inactive: growth inhibition [1] 12% | inhibition [2] 24% | inhibition [3] 0% | outcome [5] | outcome [6] | outcome [7] | outcome [8]

Cc1cccc(-c2ccc3c(c2)CC(NCc2cccc(-n4ccnc4)c2)C3)c1 (stereo not given)
active: growth inhibition [4] 101%
inactive: growth inhibition [1] 49% | inhibition [2] 11% | inhibition [3] 0% | outcome [5] | outcome [6] | outcome [7] | outcome [8]

CCOC(=O)c1cc2c(CCN3C(=O)c4ccccc4C3=O)cn(C)c2cc1-c1ccncc1
inactive: inhibition [3] 2% | outcome [5] | outcome [6] | outcome [7] | outcome [8]
active: growth inhibition [1] 90% | inhibition [2] 99% | growth inhibition [4] 101%

COC(=O)c1c(C#N)c(OC)cc(O)c1CSC[C@@H](CN1CCCCC1)Nc1nc(-c2ccc([N+](=O)[O-])cc2)cs1
inactive: inhibition [2] 8% | inhibition [3] -3% | outcome [5] | outcome [6] | outcome [7] | outcome [8]
active: growth inhibition [1] 77% | growth inhibition [4] 101%

CC(C)Nc1nc(NCCc2cnc[nH]2)nc(Nc2ccc(Oc3ccccc3)cc2)n1
inactive: growth inhibition [1] 9% | inhibition [2] -3% | inhibition [3] 1% | outcome [5] | outcome [6] | outcome [7] | outcome [8]
active: growth inhibition [4] 95%

CCn1c(C)cc(C=C2SC(=Nc3ccccc3)NC2=O)c1C
inactive: inhibition [2] 27% | inhibition [3] 3% | outcome [5] | outcome [6] | outcome [7] | outcome [8]
active: growth inhibition [1] 87% | growth inhibition [4] 90%

O=C1c2ccccc2CN1CCCN1CCC(Oc2ccc(F)cc2)CC1
active: growth inhibition [4] 97%
inactive: growth inhibition [1] 1% | inhibition [2] 14% | inhibition [3] 3% | outcome [5] | outcome [6] | outcome [7] | outcome [8]

Nc1c(Cl)cc(C(O)CNCCCCCCOCCc2ccc(O)cc2)cc1Cl (stereo not given)
active: growth inhibition [1] 97% | growth inhibition [4] 97%
inactive: inhibition [2] 13% | inhibition [3] -3% | outcome [5] | outcome [6] | outcome [7] | outcome [8]

CCc1ccc(CN2CCCCC(NC(=O)c3cc(-c4ccccc4F)cs3)C2)cc1 (stereo not given)
active: growth inhibition [4] 87%
inactive: growth inhibition [1] 12% | inhibition [2] 25% | inhibition [3] -4% | outcome [5] | outcome [6] | outcome [7] | outcome [8]

— PubChem BioAssay
